Among the data in ChEMBL document CHEMBL4513216, “Probing the Open Global Health Chemical Diversity Library for Multistage-Active Starting Points for Next-Generation Antimalarials” (ACS Infect Dis, 2020) are INHIBITION values, retold here.

Screen size: about 69,000 compounds; about 8,600 (12%) showed an effect of 50% or more. The list comes from a sample in which strong results are over-represented; it also holds similar structures and randomly drawn compounds.

The subject of the test is Plasmodium berghei. The test is described as follows: Screen against P. berghei liver stage (PbLuc), transformed with Luciferase, at 10uM. The test is classed as functional, HepG2. The settings on record: tested at 10 uM.
Consider `COCCNC(=O)NC1CCN(c2cnn(C)c2)C1` (centres undefined), for which the INHIBITION was found to be 16%.
In the case of `CCN(CC)CC(=O)N1CCN(CCCc2ccncc2)CC1` it was 66.5%; in that of `CCCn1nccc1-c1cc(C2CCN(S(C)(=O)=O)CC2)nc(C)n1`, -39.4%.
On to `Cc1ccc2[nH]c(CNC(=O)C3CC4(CCNCC4)CN3C)nc2c1C` (centres undefined), for which the INHIBITION amounted to 66.3%.
For the compound `CNC1CCCN(Cc2noc(C3CC3)n2)C1` (centres undefined), the INHIBITION is -17.4%.
For `O=C(Nc1ccc(F)cc1-c1nc(C2CC2)no1)N1CC[C@@H](O)C1`, the INHIBITION is given as 42.1%.
In the case of `CN1CCN(c2ccc(F)cc2NC(=O)NCC[S+](C)[O-])CC1` (centres undefined) it was -33%; in that of `CN(CCNc1cc(N2CCCC2CO)ncn1)Cc1ccccc1` (centres undefined), -21.2%.
The same measure for `O=C(c1ccccc1)N1CC[C@H]2C[C@@H](c3nccs3)O[C@@H]2C1`: -22.5%; for `CC(CN1CCOCC1)NC(=O)c1cc(Cl)c2c(c1)OCCO2` (centres undefined): -23.7%.
The same measure for `O=C(Cc1ccccn1)N1CCc2nc(-c3cnccn3)nc(O)c2C1`: 5.69%; for `Cc1cc(C(=O)N2CCO[C@H]3[C@H](Oc4ccccn4)CC[C@@H]32)c(C)[nH]1`: 32.1%; for `CNc1cc(C(=O)N(C)Cc2cc(-c3cccs3)n[nH]2)ccn1`: 47.6%.
Consider `COc1ccc(F)cc1C(=O)N1C[C@@H]2CC[C@H]1CN(c1ncccn1)C2`, for which the INHIBITION worked out at 10.7%.
The same measure for `COc1ncccc1C(=O)N1CCCC(n2ccnc2)C1` (centres undefined): -5%; for `O=C(N1CCCO1)[C@]12COC[C@H]1CN(Cc1nccs1)C2`: 7.24%; for `CCCc1nc(NC2(COC)CCCC2)c2cnn(C)c2n1`: 22.6%.
As for `Cc1nn(C)c(C)c1C(=O)NCc1ccnc(OCC(F)(F)F)c1`, the INHIBITION amounted to 13.765%.
In the case of `CN(CCOCC1CC1)C(=O)Nc1ccc([S+](C)[O-])c(F)c1` (centres undefined) it was 41.3%; in that of `Cc1ccc(C(=O)NCC(c2cnn(C)c2)N(C)C)c(O)c1` (centres undefined), 1.19%; in that of `N#Cc1cccc(NC(=O)N[C@H](CO)c2ccccc2)c1`, 18.5%.
The same measure for `CC(C)[C@H](C)NC1CCN(c2ccc(-c3cscn3)cc2)CC1`: 81.4%; for `Cc1nn(C)cc1C1CC(=O)Nc2c1cnn2C(C)C` (centres undefined): 48.4%; for `COCCn1c2c(ccc1=O)CC(NCc1cnn(C)c1)CC2` (centres undefined): 55.7%.
For `O=C(NCC1CC1)c1cc(Br)cnc1N1CCCCC1`, the INHIBITION is given as 16.4%.
The same measure for `CC1c2ccsc2CCN1Cc1cc2c(cc1O)OCO2` (centres undefined): 18.2%.
Turning to `CNC(=O)[C@H]1C[C@@H]2CN(C(=O)c3ccc(C)nc3)C[C@@H]2N1C(C)C`, the INHIBITION is 11.3%.
In the case of `CC(C)c1ccc(C(=O)O)cc1S(=O)(=O)Nc1ccc(=O)n(C)c1` it was -3.87%.
In the case of `Cc1cc(-c2cnc(C)nc2CN(C)C(=O)c2ccccn2)on1` it was 18.3%.
In the case of `CC(C)Cn1nnnc1SC(C(=O)NCc1cccnc1)C(C)C` (centres undefined) it was 16.9%.
For `CCc1cnc(N)nc1NCCCn1cc(Cl)cn1`, the INHIBITION is 64.1%.
On to `CC(C)(C)c1ncc(C(=O)NCCNC(=O)c2ccc(O)cc2)s1`, for which the INHIBITION is recorded as 29.2%.
Take `O=C(Nc1nc(-c2ccccc2)ns1)N1CCC(F)CC1`: the INHIBITION was found to be -47%.
In the case of `CN(CCOc1ccc(Cl)cc1)Cc1ccc(S(=O)(=O)N(C)C)o1` it was 51%; in that of `CC(Cn1ccnc1)NC(=O)N(C)Cc1ccco1` (centres undefined), 81%.
In the case of `CCc1noc(CNC2CCCN(Cc3noc(C4CC4)n3)C2)n1` (centres undefined) it was -6.14%.
Consider `CCN(CC)C1CCN(C(=O)NCc2cccc(NC(C)=O)c2)C1` (centres undefined), for which the INHIBITION is on record as -4.15%.
In the case of `O=C([C@H]1CCS(=O)(=O)[C@@H]2CN(Cc3ccc(F)cc3)C[C@H]12)N1CCCC1` it was 12.7%; in that of `COCCO[C@@H]1CCN(C(=O)c2ccnnc2)[C@H]1Cc1cnn(C)c1`, 53.4%; in that of `Cc1cccc(OC2CCN(C(=O)NCc3cc[nH]n3)CC2)c1C`, 88.4%.
For the compound `CCCOC(=O)N1CCCn2nc(C(=O)Nc3ccccc3)cc2C1`, the INHIBITION is listed as -34.4%.
The same measure for `O=C(Cc1ccccc1)N1CCCC2(COCCN(CC3CC3)C2)C1` (centres undefined): 19.5%; for `COc1ccc(C)cc1NC(=O)c1c(C)cn(C)c1CC(=O)O`: -0.473%; for `CNc1ncc(C(=O)N2CCOC(C(=O)Nc3ccccc3)C2)cn1` (centres undefined): -8.58%.
With `COc1ccc(-c2cc[nH]n2)cc1CNC1CCCC1`, the INHIBITION was 72.1%.
As for `CCc1c(C(=O)NCC2CCS(=O)(=O)C2)cnn1-c1ccccc1` (centres undefined), the INHIBITION is on record as 4.71%.
In the case of `Cc1noc(C)c1CN(C)C(=O)COc1cccc(C#N)c1` it was 8.08%; in that of `COc1cccc([C@@H]2CCN(Cc3ccc4ccccc4n3)C[C@H]2O)c1`, -18.4%.
In the case of `NC(=O)CNC(c1ccccc1)c1ccccc1` it was 6.67%; in that of `CNc1cc(N2CCC(O)(CNC(=O)c3ccc(C)nc3)C2)ncn1` (centres undefined), 12.3%.
In the case of `CNC(=O)c1cc2c(nc1N(C)C)CCN(c1ncc(C)cn1)CC2` it was 57.5%.
On to `O=C1CC(N(C(=O)COc2ccc(F)cc2F)C2CC2)C(=O)N1` (centres undefined), for which the INHIBITION was 0.472%.
The same measure for `c1ccc(-c2noc(CCCN3CCCC3Cn3cccn3)n2)cc1` (centres undefined): 45.7%; for `COCC(=O)NCc1cccc(Br)c1`: 3.81%.
